# Assay outcomes deposited in PubChem BioAssay by National Center for Advancing Translational Sciences (NCATS).
# HT1080-NT tox – kills 2HG-producing HT-1080-NT fibrosarcoma cells; 1.6% of 360,000 active; Potency, µM (top dose mostly 46.1 µM), for inactives: top-dose activity, negative = less viability, hits mostly cytotoxic; HT-1080-NT fibrosarcoma viability, CellTiter-Glo ATP luminescence, 48 h;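 further: NT is the 2HG producing partner of a matched IDH1 knockdown line; potency means the concentration at half of the fitted maximal effect; 0% = DMSO-treated cells and -100% = media-only wells without cells; nearly all actives have a fitted effect of over 55% in size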
#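 HT-1080-NT; 750 cells/well; 5% FBS RPMI; 48 h compound, 37 degrees C; CellTiter-Glo luminescence; curve fitting and curve-class assignment.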
# TDP1 cell noCPT – qHTS for Inhibitors of human tyrosyl-DNA phosphodiesterase 1 (TDP1): qHTS in cells in absence of CPT; DT40 Tdp1-/- hTDP1 cells, no CPT, ATP luminescence, 48 h; Potency, µM (highest dose often 46.2 µM), inactives show at the top dose activity change, negative = growth inhibition, most hits filed as inhibitors; 15% of 420,000 active; further: potency means the concentration at half of the fitted maximal effect; nearly all actives have a fitted effect of over 55% in size
#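 DT40 Tdp1-/-;hTDP1 cells, no CPT (DMSO vehicle only), 400 cells/well; compounds pin-transferred; ≥48 hr, 37 °C; CellTiter-Glo 30 min RT dark, luminescence read.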
# HT1080 IDH1KD tx – HT-1080 IDH1 knockdown cell toxicity (counter line); 2% of 360,000 active; HT-1080 IDH1 knockdown viability, ATP luminescence, 48 h; Potency, µM (titrated, usually from 46.1 µM), for the others: top-dose activity, negative = toxicity, actives largely listed as cytotoxic;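 further: potency means the concentration at half of the fitted maximal effect; 0% = DMSO wells and -100% = cell-free medium wells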
#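 In this qHTS, HT-1080 cells depleted of IDH1 are exposed for 48 h at 37 °C to compound titrations. Toxicity is scored from CellTiter-Glo luminescence, with DMSO as full viability and medium alone as none.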
# DT40 TDP1 CPT – DT40-hTDP1 cell growth loss with CPT; chicken DT40 Tdp1-/-;hTDP1 cells + 20 nM CPT, ATP luminescence, 48 h; Potency, µM (series often up to 46.2 µM), inactives show at the highest dose activity change, negative = growth inhibition, actives largely listed as inhibitors; AID 686979; 12% of 420,000 active; further: potency means the concentration at half of the fitted maximal effect; nearly all actives have a fitted effect of over 55% in size
#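 Chicken DT40 Tdp1-/- cells stably complemented with human TDP1 were seeded at 400 cells/well in medium containing 20 nM camptothecin, exposed to pin-transferred compounds, and grown at 37 °C for at least 48 hr. Viability was read as ATP luminescence.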
# IL-1B inflam inh – blocks inflammasome-driven IL-1 beta release | THP-1 LPS/ATP IL-1B secretion, AlphaLISA, 16 h; active compounds read low | activity change, % at 57.5 µM | 4.7% of 360,000 active; in the data active means activity change below about -50%; inconclusive means mostly about -30% to -49%
#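 THP-1 cells pretreated 1 hr with compounds (up to 57.5 uM final), then stimulated with LPS (250 ng/mL final) plus ATP (1.25 mM final); secreted IL-1B measured by AlphaLISA after 16 hr, decreased signal indicating inhibition.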
# Active calls of the source: *; u = inconclusive; x = no result given; ! = a repeat was not active. Hits are enriched below; roughly 19% of the tested compounds scored in any of these assays. Unless noted, the call rests on the fitted dose curve; in most records, active means well fitted curve in the direction sought with a large enough effect; inconclusive means small, poorly fitted or top-dose-only effect, or another doubt; inactive means no such curve, though single readings can be large; an effect the other way counts as inactive or inconclusive. Unless noted, on the % scale 0 is the no-effect control and ±100 the full control effect.
SMILES,HT1080-NT tox,TDP1 cell noCPT,HT1080 IDH1KD tx,DT40 TDP1 CPT,IL-1B inflam inh
Cc1c(CCO)sc[n+]1CC(=O)c1ccccc1,x,u,x,0.56µM*,x
COc1ccccc1-c1ccc(SCc2ccccc2F)nn1,-7%,u,-20%,-20%,-60*
CCC(C)N1C(=O)CCC1C(=O)O (centres undefined),1%,-7%,0%,-3%,6
C/C(=N\NC(=O)CC#N)C1COc2ccccc2O1 (centres undefined),10%,u,12%,u,5
Nc1nonc1-n1nnc(C(=O)N/N=C/c2ccc(O)cc2)c1COc1ccc(F)cc1,u,-5%,u,3%,u
Cc1ccc(C)c(Cn2cnc3c(cnn3C(C)(C)C)c2=O)c1,-12%,18µM*,u,-113%,-27
O=C(Nc1nc(-c2cccc([N+](=O)[O-])c2)cs1)C(c1ccccc1)c1ccccc1,-6%,u,-13%,u,-72*
O=C(COC(=O)c1c[nH]c2ccccc12)NC1CCCCC1,10%,u,5%,1%,9
CCN(CC)S(=O)(=O)c1ccc(N/N=C(\C)c2ccncc2)nc1,-13%,u,-12%,23µM*,-5
COc1ccc(COCC(O)CN2CCN(S(=O)(=O)c3ccc(C(C)C)cc3)CC2)cc1 (centres undefined),1%,21µM*,-3%,26µM*,-8
CCCN(CC(=O)Nc1ccccc1OC)C(=O)c1ccc(=O)[nH]c1,10%,9%,0%,u,7
Cc1cc(NC(=O)CSc2nnc(C(F)(F)F)n2C)no1,4%,-9%,10%,-13%,-15
CN=c1scc(-c2ccc(OC)cc2)n1/N=C(\C)c1cccnc1,u,18µM*,u,u,-27
COc1ccc(/C=C/C(=O)N(Cc2cccs2)C2CCS(=O)(=O)C2)cc1 (centres undefined),9%,-23%,3%,u,-12
CN(C)/C=N/C(=S)Nc1ccc(Cl)c(Cl)c1,-15%,u,u,u,-91*
CCN(CC)CCCNC(=O)Cc1ccc(NC(=O)N2CCCCc3ccccc32)cc1,x,-18%,x,-19%,x
CCOC(=O)C1CCCN(C(=O)c2ccccc2)CC1 (centres undefined),-1%,9%,1%,-5%,23
CCc1cccc(NC(=O)CN(c2ccc(C)cc2)S(=O)(=O)c2cccs2)c1,x,16µM*,x,u,x
CCC(=O)C1=C(c2ccc(OC)c(OC)c2)N(C(=O)CC)n2c(nnc2-c2ccc(C)cc2)S1,x,-25%,x,-3%,x
O=C(C(=O)N1CCN(c2ccccc2F)CC1)c1cn(CC(=O)N2CCCC2)c2ccccc12,-1%,-23%,1%,0%,-13
Cc1cccc(NC(=O)C(=O)NCC2CCCN2S(=O)(=O)c2cccs2)c1C (centres undefined),6%,u,1%,21µM*,-10
Oc1c(C(c2ccc(Cl)cc2)N2CCOCC2)sc2nc(-c3ccco3)nn12 (centres undefined),x,-18%,x,-8%,x
CC(C)C(c1nnnn1Cc1ccc(F)cc1)N1CCN(C2CCCCC2)CC1 (centres undefined),-3%,u,0%,u,-7
Cc1ccc(C)c(NC(=O)CSc2c3c(nc4ccc(Cl)cc24)CCCC3)c1,x,21µM*,x,21µM*,x
COc1cccc(N(C(=O)Cc2cccs2)C(C(=O)NC2CCCC2)c2ccncc2)c1 (centres undefined),4%,-16%,4%,-30%,-11
SMILES,HT1080-NT tox,TDP1 cell noCPT,HT1080 IDH1KD tx,DT40 TDP1 CPT,IL-1B inflam inh
CCn1ccc2cc(S(=O)(=O)N3CCC(C(=O)NCC(C)c4ccccc4)CC3)ccc21 (centres undefined),x,u,x,23µM*,x
COc1cccc(NC(=O)c2ccccc2NS(C)(=O)=O)c1,-6%,21µM*,-2%,u,15
COc1ccc(CNC(=O)c2cc(S(=O)(=O)N3CCCCC3)ccc2N2CCOCC2)cc1OC,3%,9.2µM*,-11%,u,-29
O=C(C[n+]1ccc(Cl)c2ccc(Cl)cc21)c1ccc(F)cc1,x,3.5µM*,x,10µM*,x
Cc1ccccc1CSc1ccc(S(=O)(=O)N2CCCC2)cn1,9%,u,1%,-22%,-12
CN(C)c1cc[n+](CC(=O)Nc2cc(C(F)(F)F)ccc2Cl)cc1,u,8.2µM*,u,16µM*,u
O=C1NC[C@H](CCCCN2C[C@H](Cc3ccc(O)cc3)N(Cc3ccccc3)C(=O)C2=O)N(CC2CCCCC2)C1=O,0%,-10%,3%,-6%,0
CN(C)/C=C1\C=Cc2ccccc21,x,13µM*,x,u,x
O=C(NC1CCCCCCC1)c1cc(COc2ccc3ncccc3c2)on1,-15%,4.6µM*,-20%,3.7µM*,u
O=S(=O)(Nc1ncnc2scc(-c3ccc(F)cc3)c12)c1cc(F)ccc1F,-12%,29µM*,-1%,u,72
CCCCOC(=O)c1ccc(-c2ccc(/C=N/NC(=S)NCC)o2)cc1,2.8µM*,7.3µM*,-23%,5.8µM*,18
CSc1ncccc1C(=O)NCC1Cc2cc(F)cc(-c3cncnc3)c2O1 (centres undefined),x,-8%,x,7%,x
COc1ccccc1OCCn1c(SCC(=O)O)nc2ccccc21,4%,5%,3%,-24%,34
O=C1c2ccccc2C(=O)N1Cc1ccc2c(c1)OCO2,10%,12%,-2%,13%,1
Cc1ccc(C(C)(C)C)c(OCCOCCN2CCCC2)c1,3%,u,1%,15µM*,-8
CC1CCCN(c2sc(S(C)(=O)=O)nc2S(=O)(=O)c2ccc(Cl)cc2)C1 (centres undefined),-2%,u,-8%,u,-71*
COCC1CCCN(C(=O)c2cc(COc3ccc4ncccc4c3)on2)C1 (centres undefined),7%,5.8µM*,-25%,7.3µM*,-6
O=C(CSc1nc2ccccc2o1)N/N=C/c1ccccc1,7%,-15%,2%,-20%,-14
O=C(c1ccc(Cl)c(S(=O)(=O)N2CCOCC2)c1)N1CCN(c2ccccc2)CC1,-3%,u,1%,u,2
Cc1ccc(-n2nc3c(=O)n(CCCC(=O)NCC(C)c4ccccc4)nc(C)c3c2C)cc1 (centres undefined),-10%,15µM*,-7%,u,-11
CCNC(=S)N/N=C/c1cc(C)n(-c2ccc(Cl)cc2)c1C,-17%,21µM*,-17%,18µM*,u
